Assay [1] can be described thus: small molecules captured by biotinylated probe aFSTL3 – biochemical, small-molecule microarray, fluorescence 635/667, stem cell growth factor project, primary screen (AID 1064).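 Note: measures binding of the biotinylated anti-FSTL3 antibody to printed compounds.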 Conditions: higher = more signal.
The nature of assay [2]: binders from COS7 lysate, DM2A8 probe, primary screen, torsin A project, cell lysate, small-molecule microarray, fluorescence 635/667 (AID 1065). The following applies: higher = more signal, COS7 lysate expressing mutant human TOR1A.
Assay [3] is described as follows: small molecules captured by biotinylated probe aFGF2 – biochemical, small-molecule microarray, fluorescence 635/667, stem cell growth factor project, primary screen (AID 1067).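 Note: measures binding of biotinylated aFGF2 protein to printed compounds on slides; z-score merges feature fluorescence and signal-to-noise across triplicate slides.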 Conditions: higher = more signal.
The nature of assay [4]: small molecules captured by biotinylated probe aFGF10 – biochemical, small-molecule microarray, fluorescence 635/667, stem cell growth factor project, primary screen (AID 1071).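 Note: score merges 667 nm spot intensity and signal to noise from triplicate slides.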 Conditions: higher = more signal.
Assay [5] addresses Neurogenic locus notch homolog protein 2 (Homo sapiens) (UniProt Q04721). In words: small molecules binding Notch2 protein – biochemical, small-molecule microarray, 635 nm fluorescence, stem cell growth factors, primary screen (AID 1073). Conditions: higher = more signal.
Assay [6] concerns the target Pro-neuregulin-1, membrane-bound isoform (Homo sapiens) (UniProt Q02297). Nature of the assay: small molecules binding neuregulin-1 protein – biochemical, small-molecule microarray, fluorescence 635/667, psychiatric disease protein project, primary screen (AID 1075).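 Note: score combines 667 nm spot fluorescence with signal to noise.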 The following applies: NRG1 binding, 635 nm fluorescence, higher = more signal.
The subject of assay [7] is Neuregulin-1 EGF-like domain. In words: small molecules binding NRG1 EGF domain – biochemical, small-molecule microarray, 635 nm fluorescence, primary screen (AID 1081).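 Note: binding of the protein to compounds printed on small-molecule microarray slides.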 Conditions: higher = more signal.
Assay [8] is described as follows: FRG1 expression reporter modulators in myotubes – cell-based, C2C12 myotubes, firefly/Renilla luciferase, luminescence, FRG1 inhibition for FSHD, primary screen (AID 1084). Conditions: FRG1 promoter luciferase, higher = more signal, called active from +8 up or from −8 down.
Assay [9] is described as follows: small molecules captured by biotinylated probe aFST – biochemical, small-molecule microarray, fluorescence 635/667, stem cell growth factor project, primary screen (AID 1086).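 Note: score merges 667 nm fluorescence with signal-to-noise of each printed compound spot.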 Conditions: higher = more signal.
Assay [10] is described as follows: binders of probe aHhip on microarray, primary screen, stem cell growth factor project, biochemical, small-molecule microarray, fluorescence 635/667 (AID 1087).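 Note: score merges spot fluorescence at 667nm with spot signal to noise ratio.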 The following applies: higher = more signal.
Assay [11] deals with PRMT1 (protein arginine N-methyltransferase 1). In words: small molecules binding arginine methyltransferase PRMT1 – biochemical, small-molecule microarray, 635 nm fluorescence, primary screen (AID 1088).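 Note: binding of Prmt1 protein to compounds spotted on small-molecule microarray slides.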 The following applies: higher = more signal.
Assay [12] can be described thus: growth effects on S. cerevisiae YJM789 – YJM789 clinical isolate, OD600, 24 h, basal, primary screen (AID 1089).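 Note: growth of clinical yeast isolate S. cerevisiae YJM 789 seeded 1000 cells per well; test concentration not given here.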 Conditions: higher = more signal, called active from +8 up or from −8 down.
The nature of assay [13]: S. pombe growth modifiers, basal conditions – strain 972, OD600, 24 h, no modulator, primary screen (AID 1090).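 Note: basal condition with compound alone and no growth modifier present; test concentration not given here.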 The following applies: S. pombe 972 growth, higher = more signal, called active from +8 up or from −8 down.
A short description of assay [14]: budding yeast growth modifiers under rapamycin – strain BY4716, OD600, 96 h, primary screen (AID 1091). Note: test concentration not given here. The following applies: S. cerevisiae BY4716 + rapamycin, higher = more signal, called active from +8 up or from −8 down.
The target of assay [15] is Torsin-1A-interacting protein 2 (Homo sapiens) (UniProt Q8NFQ8). Nature of the assay: small molecules binding lysate-expressed LULL1 – cell lysate, human LULL1 lysate, 635/667 nm fluorescence, primary screen (AID 1092).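 Note: probe is lysate of COS7 cells overexpressing human LULL1; score merges per-feature 667 nm fluorescence with signal-to-noise.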 Conditions: small-molecule microarray, hLULL1 lysate binding, 635 nm fluorescence; higher = more signal.
Assay [16] is described as follows: optical density change of DRC41 E. coli – strain DRC41, OD650, 24 h, E. coli filamentation project, primary screen (AID 1093).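 Note: MC1000 strain lacking acrAB efflux and sulA so SOS filamentation is blocked; test concentration not given here.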 The following applies: E. coli DRC41 growth, higher = more signal, called active from +8 up or from −8 down.
Assay [17] is described as follows: probe aLefty2 binding to arrayed compounds – biochemical, biotinylated probe, 635/667 nm fluorescence, primary screen (AID 1094).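 Note: score merges spot fluorescence near 667 nm with spot signal-to-noise ratio.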 The following applies: small-molecule microarray, higher = more signal.
Assay [18] relates to Noggin (protein binding on small-molecule microarray). Nature of the assay: small molecules binding Noggin protein – biochemical, 635/667 nm fluorescence, primary screen (AID 1095).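 Note: score merges 667 nm feature fluorescence with signal to noise over triplicate slides.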 Conditions: 635 nm fluorescence, higher = more signal.
Assay [19] has as its target Neurogenic locus notch homolog protein 3 (Homo sapiens) (UniProt Q9UM47). Nature of the assay: small molecules binding NOTCH3 protein – biochemical, 635/667 nm fluorescence, primary screen (AID 1096). Conditions: small-molecule microarray, 635 nm fluorescence, higher = more signal.
A short description of assay [20]: probe aEGFR binding to arrayed compounds – biochemical, biotinylated probe, 635/667 nm fluorescence, primary screen (AID 1097).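 Note: probe is a biotinylated anti-EGFR antibody binding compounds printed on slides; score combines fluorescence near 667 nm and signal to noise of each spot.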 The following applies: small-molecule microarray, higher = more signal.

Molecules are shown by their SMILES. The source made the active and inactive calls.

Chain of Neurogenic locus notch homolog protein 3 (Homo sapiens) (Q9UM47 whole entry, looked up): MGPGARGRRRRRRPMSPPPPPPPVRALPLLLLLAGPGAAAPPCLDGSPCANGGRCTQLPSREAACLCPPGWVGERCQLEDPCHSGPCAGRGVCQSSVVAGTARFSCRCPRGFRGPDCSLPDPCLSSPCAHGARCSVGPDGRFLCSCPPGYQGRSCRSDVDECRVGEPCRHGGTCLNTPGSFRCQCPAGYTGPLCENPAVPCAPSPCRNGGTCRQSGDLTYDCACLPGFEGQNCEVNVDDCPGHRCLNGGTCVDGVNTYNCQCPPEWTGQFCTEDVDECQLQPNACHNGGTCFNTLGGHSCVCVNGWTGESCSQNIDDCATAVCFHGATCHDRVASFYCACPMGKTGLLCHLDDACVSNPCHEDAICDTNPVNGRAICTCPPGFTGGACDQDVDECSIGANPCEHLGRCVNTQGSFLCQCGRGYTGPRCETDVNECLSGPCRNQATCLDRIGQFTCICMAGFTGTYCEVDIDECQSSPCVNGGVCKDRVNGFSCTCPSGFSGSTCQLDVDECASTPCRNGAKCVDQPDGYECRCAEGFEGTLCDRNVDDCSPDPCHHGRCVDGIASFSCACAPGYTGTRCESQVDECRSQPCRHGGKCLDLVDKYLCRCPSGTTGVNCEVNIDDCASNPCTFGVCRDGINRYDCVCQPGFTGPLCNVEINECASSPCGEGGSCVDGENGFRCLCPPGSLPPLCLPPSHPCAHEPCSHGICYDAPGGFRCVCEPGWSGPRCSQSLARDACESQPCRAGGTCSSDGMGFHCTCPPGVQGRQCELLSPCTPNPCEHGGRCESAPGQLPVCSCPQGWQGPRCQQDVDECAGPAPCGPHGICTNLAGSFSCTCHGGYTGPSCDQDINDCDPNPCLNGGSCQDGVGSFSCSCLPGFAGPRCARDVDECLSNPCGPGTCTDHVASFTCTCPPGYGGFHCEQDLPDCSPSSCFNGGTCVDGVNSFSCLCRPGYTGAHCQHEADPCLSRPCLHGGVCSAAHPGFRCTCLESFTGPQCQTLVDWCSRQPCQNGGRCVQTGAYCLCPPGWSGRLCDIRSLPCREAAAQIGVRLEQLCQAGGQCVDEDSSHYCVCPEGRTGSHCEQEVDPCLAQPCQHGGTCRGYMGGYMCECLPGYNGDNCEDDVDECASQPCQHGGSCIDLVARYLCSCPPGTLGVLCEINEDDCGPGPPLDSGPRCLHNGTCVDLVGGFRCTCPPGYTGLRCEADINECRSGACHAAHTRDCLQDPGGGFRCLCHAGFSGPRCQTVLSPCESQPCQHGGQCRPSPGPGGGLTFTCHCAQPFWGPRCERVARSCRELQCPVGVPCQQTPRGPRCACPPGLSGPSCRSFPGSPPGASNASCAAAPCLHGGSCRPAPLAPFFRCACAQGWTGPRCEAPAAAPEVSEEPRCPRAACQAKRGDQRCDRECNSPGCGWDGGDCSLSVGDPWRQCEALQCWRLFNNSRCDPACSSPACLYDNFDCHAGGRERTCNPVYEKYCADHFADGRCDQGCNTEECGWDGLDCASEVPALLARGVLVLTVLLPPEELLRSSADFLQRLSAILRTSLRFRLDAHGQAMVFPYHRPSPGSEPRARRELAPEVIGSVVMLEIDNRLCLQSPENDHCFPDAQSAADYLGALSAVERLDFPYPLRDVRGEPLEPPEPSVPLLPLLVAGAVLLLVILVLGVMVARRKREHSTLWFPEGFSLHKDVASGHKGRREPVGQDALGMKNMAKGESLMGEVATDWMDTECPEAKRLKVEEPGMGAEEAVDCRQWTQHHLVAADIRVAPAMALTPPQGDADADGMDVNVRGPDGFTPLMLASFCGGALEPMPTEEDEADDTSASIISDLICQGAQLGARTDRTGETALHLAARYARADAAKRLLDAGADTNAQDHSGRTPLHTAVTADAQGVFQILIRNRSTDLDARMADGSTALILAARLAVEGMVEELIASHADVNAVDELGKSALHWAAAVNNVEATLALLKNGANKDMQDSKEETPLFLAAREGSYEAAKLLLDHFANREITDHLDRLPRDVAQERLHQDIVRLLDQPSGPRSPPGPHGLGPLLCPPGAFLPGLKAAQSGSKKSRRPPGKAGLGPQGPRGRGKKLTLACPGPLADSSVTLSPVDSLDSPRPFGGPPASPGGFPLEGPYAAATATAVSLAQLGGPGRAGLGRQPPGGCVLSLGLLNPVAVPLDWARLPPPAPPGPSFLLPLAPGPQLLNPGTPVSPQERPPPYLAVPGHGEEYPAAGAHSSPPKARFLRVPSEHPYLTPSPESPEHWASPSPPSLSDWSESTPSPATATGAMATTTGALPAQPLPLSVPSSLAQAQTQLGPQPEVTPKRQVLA
Chain of Torsin-1A-interacting protein 2 (Homo sapiens) (Q8NFQ8 whole entry, looked up): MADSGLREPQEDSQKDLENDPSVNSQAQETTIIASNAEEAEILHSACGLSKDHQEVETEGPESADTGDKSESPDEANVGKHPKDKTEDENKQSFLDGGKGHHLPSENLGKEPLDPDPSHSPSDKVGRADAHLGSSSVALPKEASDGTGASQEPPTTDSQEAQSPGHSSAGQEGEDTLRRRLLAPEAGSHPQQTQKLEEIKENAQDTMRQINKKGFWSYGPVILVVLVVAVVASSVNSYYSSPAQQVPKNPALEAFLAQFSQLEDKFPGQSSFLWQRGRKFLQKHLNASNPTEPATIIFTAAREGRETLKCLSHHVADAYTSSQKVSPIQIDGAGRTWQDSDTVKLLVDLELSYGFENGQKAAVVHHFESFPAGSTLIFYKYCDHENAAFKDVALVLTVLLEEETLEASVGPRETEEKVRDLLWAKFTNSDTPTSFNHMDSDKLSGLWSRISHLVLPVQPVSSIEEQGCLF
Chain of Pro-neuregulin-1, membrane-bound isoform (Homo sapiens) (Q02297 whole entry, looked up, the tested form may be a part, canonical isoform): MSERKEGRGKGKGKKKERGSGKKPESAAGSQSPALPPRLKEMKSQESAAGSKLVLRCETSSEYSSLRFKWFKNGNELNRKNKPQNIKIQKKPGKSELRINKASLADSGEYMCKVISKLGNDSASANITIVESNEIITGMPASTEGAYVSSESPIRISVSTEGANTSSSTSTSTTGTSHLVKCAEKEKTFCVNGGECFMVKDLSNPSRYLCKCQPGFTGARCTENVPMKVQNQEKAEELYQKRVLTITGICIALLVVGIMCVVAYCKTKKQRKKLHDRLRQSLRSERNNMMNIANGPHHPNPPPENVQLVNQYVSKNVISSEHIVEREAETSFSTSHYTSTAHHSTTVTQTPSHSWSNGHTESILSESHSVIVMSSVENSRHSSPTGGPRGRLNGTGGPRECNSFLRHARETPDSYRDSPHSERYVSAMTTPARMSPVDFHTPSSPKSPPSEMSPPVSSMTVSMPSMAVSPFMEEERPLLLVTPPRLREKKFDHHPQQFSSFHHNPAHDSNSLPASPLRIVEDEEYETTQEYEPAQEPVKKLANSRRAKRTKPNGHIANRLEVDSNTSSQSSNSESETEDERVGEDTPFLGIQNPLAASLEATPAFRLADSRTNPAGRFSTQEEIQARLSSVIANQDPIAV

As to `Cc1cc(C)c(C(O)C2C=CC3C(=O)NC(=O)C3N2Nc2ccc(Cl)cc2Cl)c(C)c1` (stereo not given), the composite z-score in assay [1] was 0.246; in assay [2], -0.33; in assay [3] it was 0.059; in [4] it was 0.495; in [5] it was 1.49; in assay [6], 1.65. Further, the composite z-score in assay [7] was 1.01; in assay [9] it was 1.64; in assay [10], -0.0618; in assay [11], 1.2; in [15] it was 3.42; in assay [17] it was 0.114. Further, the composite z-score in assay [18] is 0.364; in assay [19] it was 0.874; in assay [20], -0.0581. Besides, the z-score in assay [8] was 2.81 (inactive); in assay [12], -1.67 (inactive); in assay [13], -3.28 (inactive); in [14], 2.14 (inactive); in assay [16] it was -2.14 (inactive).

On to `CC(CO)N1C(=O)[C@@H]2[C@H]3C(=O)OCC=C[C@H]3OC23C=CCN(CCN2CCOCC2)C(=O)[C@@H]13` (stereo not given in full), for which the composite z-score in [1] was -0.979; in [2] it was -0.0708; in assay [3], -0.203; in [4], -0.362; in assay [5], -0.256; in [6], -0.718. In addition, the composite z-score was 0.284 in assay [7]; -0.0558 in [9]; -0.539 in assay [10]; 0.658 in [11]; -0.986 in [15]; -0.33 in [17]. Moreover, the composite z-score in assay [18] is 0.169; in [19], 0.0282; in assay [20] it was -0.0828. Besides, the z-score in [8] is 1.03 (inactive); in assay [12] it was -0.792 (inactive); in [13], -0.968 (inactive); in assay [14] it was -0.268 (inactive); in assay [16], -0.909 (inactive).

As to `C=CCC(OC(C)=O)[C@@H]1[C@@H](N(Cc2cc3ccccc3o2)C(=O)c2ccc(-c3ccccc3)cc2)c2cc(OCCCO)ccc2N1C(=O)c1ccc2ccccc2c1` (stereo not given in full), the composite z-score in assay [1] was -0.0256; in [2], -0.262; in assay [3], 0.0405; in assay [4], -0.0863; in [5], 0.251; in assay [6] it was 0.0445. Further, the composite z-score in [7] was -0.341; in [9] it was 0.679; in assay [10], -0.214; in [11] it was 0.0279; in assay [15] it was 1.1; in [17] it was -0.0485. Moreover, the composite z-score in assay [18] was 0.228; in assay [19] it was 0.391; in assay [20] it was -0.0981. The z-score was -3.52 (inactive) in [8]; 0.271 (inactive) in assay [12]; 0.314 (inactive) in [13]; 1.03 (inactive) in assay [14]; -0.704 (inactive) in assay [16].

Turning to `O=C(CS)NCCCCCCNC(=O)[C@H]1C[C@H]2C(=O)N[C@@H](Cc3ccccc3)C(=O)N2[C@H]1c1ccc(O)cc1`, the composite z-score in [1] is -0.361; in assay [2], 0.375; in [3] it was -0.132; in [4], 0.836; in [5] it was 0.51; in assay [6], 1.34. In addition, the composite z-score in assay [7] is 1.36; in assay [9], -0.571; in [10], -0.928; in assay [11], 1.53; in [15], 1.91; in assay [17] it was -0.316. The figures for the composite z-score in [18], in assay [19] and in assay [20] were 0.405, 0.635 and -0.105, respectively. For the same molecule, the z-score in assay [8] was 0.234 (inactive); in assay [12], 0.407 (inactive); in assay [13], 1.1 (inactive); in assay [14] it was 1.12 (inactive); in assay [16], -0.0352 (inactive).

With `COCCCNC(=O)[C@@]1(Cc2ccccc2CN=[N+]=[N-])N=C(c2ccc(OCCCO)cc2)O[C@H]1c1ccccc1`, the composite z-score in assay [1] is -0.102; in assay [2] it was 2.1; in assay [3] it was 0.0693; in [4], 0.891; in assay [5], 0.932; in assay [6], 1.72. For the same molecule, the composite z-score in [7] turned out to be 1.2; in assay [9], 1.82; in assay [10] it was 0.28; in assay [11], 1.54; in assay [15], 3.26; in [17] it was 0.0235. The composite z-score was 1.13 in assay [18], 1.12 in assay [19] and -0.0267 in assay [20]. Further, the z-score was -2.01 (inactive) in [8]; 1.06 (inactive) in assay [12]; 1.04 (inactive) in [13]; 11.6 (active) in assay [14]; 0.261 (inactive) in assay [16].

These data come from PubChem BioAssay.
